Laboratory results taken from PubChem BioAssay.
Activity calls are given as the source filed them.

Experiments:
[1] = tested on: PRMT1 (protein arginine N-methyltransferase 1); assay: PRMT1 binders on small-molecule microarrays, primary screen, biochemical, small-molecule microarray, 635 nm fluorescence (AID 1088); settings: small-molecule microarray binding, higher = more signal;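 note: binding of Prmt1 protein to compounds spotted on small-molecule microarray slides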
[2] = yeast growth modulation, basal conditions, primary screen, YJM789 clinical isolate, OD600, 24 h (AID 1089);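 note: growth of clinical yeast isolate S. cerevisiae YJM 789 seeded 1000 cells per well; test concentration not given here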; settings: S. cerevisiae YJM789 growth, higher = more signal, called active from +8 up or from −8 down
[3] = fission yeast growth modulation, primary screen, strain 972, OD600, 24 h, no modulator (AID 1090);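 note: basal condition with compound alone and no growth modifier present; test concentration not given here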; settings: S. pombe 972 growth, higher = more signal, called active from +8 up or from −8 down
[4] = S. cerevisiae growth modulation with rapamycin, primary screen, strain BY4716, OD600, 96 h (AID 1091); settings: higher = more signal, called active from +8 up or from −8 down; note: test concentration not given here
[5] = target: Torsin-1A-interacting protein 2 (Homo sapiens) (UniProt Q8NFQ8); assay: LULL1 binders on small-molecule microarray, primary screen, cell lysate, human LULL1 lysate, 635/667 nm fluorescence (AID 1092); settings: hLULL1 lysate binding, 635 nm fluorescence, higher = more signal;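 note: probe is lysate of COS7 cells overexpressing human LULL1; score merges per-feature 667 nm fluorescence with signal-to-noise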
[6] = E. coli growth modulation, two-sided OD650, primary screen, E. coli filamentation project, strain DRC41, 24 h (AID 1093); settings: OD650, 24 h, higher = more signal, called active from +8 up or from −8 down;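 note: MC1000 strain lacking acrAB efflux and sulA so SOS filamentation is blocked; test concentration not given here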
[7] = small-molecule microarray binders of probe aLefty2, primary screen, biochemical, biotinylated probe, 635/667 nm fluorescence (AID 1094); settings: higher = more signal;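 note: score merges spot fluorescence near 667 nm with spot signal-to-noise ratio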
[8] = tested on: Noggin (protein binding on small-molecule microarray); assay: Noggin binders on small-molecule microarray, primary screen, biochemical, 635/667 nm fluorescence (AID 1095); settings: 635 nm fluorescence, higher = more signal;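 note: score merges 667 nm feature fluorescence with signal to noise over triplicate slides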
[9] = target: Neurogenic locus notch homolog protein 3 (Homo sapiens) (UniProt Q9UM47); assay: NOTCH3 binders on small-molecule microarray, primary screen, biochemical, 635/667 nm fluorescence (AID 1096); settings: NOTCH3 binding, 635 nm fluorescence, higher = more signal
[10] = small-molecule microarray binders of probe aEGFR, primary screen, biochemical, biotinylated probe, 635/667 nm fluorescence (AID 1097); settings: higher = more signal;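 note: probe is a biotinylated anti-EGFR antibody binding compounds printed on slides; score combines fluorescence near 667 nm and signal to noise of each spot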
[11] = tested on: Plasmodium falciparum Sir2 (PF13_0152, Sir2A); assay: pfSir2 binders on small-molecule microarrays, primary screen, biochemical, small-molecule microarray, 635 nm fluorescence (AID 1098); settings: small-molecule microarray binding, fluorescence 635 nm; higher = more signal;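 note: score merges spot fluorescence intensity with its signal-to-noise ratio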
[12] = small-molecule microarray binders of probe aDKK1, primary screen, biochemical, biotinylated probe, 635/667 nm fluorescence (AID 1099); settings: higher = more signal;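 note: score merges 667nm spot fluorescence with signal to noise across triplicate slides; reference of the scale not given here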
[13] = small-molecule microarray binders of probe aCHRDL2, primary screen, biochemical, biotinylated probe, 635/667 nm fluorescence (AID 1100); settings: higher = more signal
[14] = splicing luciferase reporter signal modulators, primary screen, spliceosome inhibition project, cell-based, HEK293, splice +/- reporter (AID 1101); settings: luminescence, 24 h, higher = more signal, called active from +8 up or from −8 down;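 note: HEK293 cells carrying a splicing-competent luciferase reporter gene; test concentration not given here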
[15] = target: Fibroblast growth factor 10 (Homo sapiens) (UniProt O15520); assay: FGF10 binders on small-molecule microarrays, primary screen, biochemical, small-molecule microarray, 635 nm fluorescence (AID 1102); settings: FGF10 binding, fluorescence 635 nm, higher = more signal
[16] = tested on: glycogen synthase kinase-3 (GSK3A per assay name; protocol says GSK3B); assay: GSK3 binders on small-molecule microarrays, primary screen, biochemical, small-molecule microarray, 635 nm fluorescence, GSK3A (AID 1103); settings: small-molecule microarray binding, fluorescence 635 nm; higher = more signal; note: the record names both GSK3A and GSK3B
[17] = target: Epidermal growth factor receptor (Homo sapiens) (UniProt P00533); assay: EGFR binders on small-molecule microarrays, primary screen, biochemical, small-molecule microarray, 635 nm fluorescence (AID 1104); settings: EGFR binding, higher = more signal;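 note: score merges 667 nm emission intensity with spot signal to noise over triplicate slides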
[18] = target: Follistatin-related protein 3 (Homo sapiens) (UniProt O95633); assay: FSTL3 binders on small-molecule microarrays, primary screen, biochemical, small-molecule microarray, 635 nm fluorescence (AID 1105); settings: FSTL3 binding, higher = more signal;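 note: score merges emission near 667 nm and signal to noise per printed spot across three slides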
[19] = target: Dickkopf-related protein 1 (Homo sapiens) (UniProt O94907); assay: DKK1 binders on small-molecule microarrays, primary screen, biochemical, small-molecule microarray, 635 nm fluorescence scan (AID 1106); settings: DKK1 binding, higher = more signal;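 note: score merges emission near 667 nm with signal to noise over three replicate slides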
[20] = tested on: Inhibin beta A chain (activin A); assay: INHBA (activin A) binders on microarrays, primary screen, biochemical, small-molecule microarray, 635 nm fluorescence scan (AID 1107); settings: small-molecule microarray binding, higher = more signal;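 note: mouse activin A protein probed at 4.33 µg/mL on printed slides; score merges bound-protein fluorescence near 667 nm with spot signal-to-noise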

Dickkopf-related protein 1 (Homo sapiens), sequence (O94907 whole entry, looked up): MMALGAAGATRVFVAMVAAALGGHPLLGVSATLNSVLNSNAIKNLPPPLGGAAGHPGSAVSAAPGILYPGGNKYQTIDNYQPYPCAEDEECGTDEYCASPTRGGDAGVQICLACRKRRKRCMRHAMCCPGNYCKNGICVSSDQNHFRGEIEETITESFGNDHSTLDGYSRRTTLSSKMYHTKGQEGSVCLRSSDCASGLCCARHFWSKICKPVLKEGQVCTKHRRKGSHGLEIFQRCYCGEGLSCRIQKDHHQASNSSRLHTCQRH
Torsin-1A-interacting protein 2 (Homo sapiens), sequence (Q8NFQ8 whole entry, looked up): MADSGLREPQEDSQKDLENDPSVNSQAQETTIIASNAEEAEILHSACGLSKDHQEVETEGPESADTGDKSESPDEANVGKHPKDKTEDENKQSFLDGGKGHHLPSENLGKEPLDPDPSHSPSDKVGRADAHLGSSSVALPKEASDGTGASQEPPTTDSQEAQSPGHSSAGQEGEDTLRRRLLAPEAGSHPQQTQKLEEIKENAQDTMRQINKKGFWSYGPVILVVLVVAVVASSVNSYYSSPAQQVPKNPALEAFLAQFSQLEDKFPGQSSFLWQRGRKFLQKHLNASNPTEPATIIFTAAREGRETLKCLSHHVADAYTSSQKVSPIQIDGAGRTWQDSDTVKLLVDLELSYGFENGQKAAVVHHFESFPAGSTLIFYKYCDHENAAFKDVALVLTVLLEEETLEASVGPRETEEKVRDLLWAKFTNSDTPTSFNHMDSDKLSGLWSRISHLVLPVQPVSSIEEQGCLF
Fibroblast growth factor 10 (Homo sapiens), sequence (O15520 whole entry, looked up): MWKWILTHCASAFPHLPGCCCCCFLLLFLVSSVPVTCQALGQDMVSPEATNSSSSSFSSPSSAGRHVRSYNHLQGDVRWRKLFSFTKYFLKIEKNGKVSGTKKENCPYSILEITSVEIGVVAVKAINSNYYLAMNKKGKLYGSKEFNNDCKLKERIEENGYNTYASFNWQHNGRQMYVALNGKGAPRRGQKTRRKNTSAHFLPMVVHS
Follistatin-related protein 3 (Homo sapiens), sequence (O95633 whole entry, looked up): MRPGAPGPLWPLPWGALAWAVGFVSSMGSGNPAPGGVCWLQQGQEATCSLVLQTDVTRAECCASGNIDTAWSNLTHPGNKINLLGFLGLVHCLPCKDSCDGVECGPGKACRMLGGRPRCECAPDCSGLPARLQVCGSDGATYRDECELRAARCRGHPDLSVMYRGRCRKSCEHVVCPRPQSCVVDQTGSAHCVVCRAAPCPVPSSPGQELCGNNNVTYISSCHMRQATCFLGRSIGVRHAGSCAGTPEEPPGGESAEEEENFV
Neurogenic locus notch homolog protein 3 (Homo sapiens), sequence (Q9UM47 whole entry, looked up): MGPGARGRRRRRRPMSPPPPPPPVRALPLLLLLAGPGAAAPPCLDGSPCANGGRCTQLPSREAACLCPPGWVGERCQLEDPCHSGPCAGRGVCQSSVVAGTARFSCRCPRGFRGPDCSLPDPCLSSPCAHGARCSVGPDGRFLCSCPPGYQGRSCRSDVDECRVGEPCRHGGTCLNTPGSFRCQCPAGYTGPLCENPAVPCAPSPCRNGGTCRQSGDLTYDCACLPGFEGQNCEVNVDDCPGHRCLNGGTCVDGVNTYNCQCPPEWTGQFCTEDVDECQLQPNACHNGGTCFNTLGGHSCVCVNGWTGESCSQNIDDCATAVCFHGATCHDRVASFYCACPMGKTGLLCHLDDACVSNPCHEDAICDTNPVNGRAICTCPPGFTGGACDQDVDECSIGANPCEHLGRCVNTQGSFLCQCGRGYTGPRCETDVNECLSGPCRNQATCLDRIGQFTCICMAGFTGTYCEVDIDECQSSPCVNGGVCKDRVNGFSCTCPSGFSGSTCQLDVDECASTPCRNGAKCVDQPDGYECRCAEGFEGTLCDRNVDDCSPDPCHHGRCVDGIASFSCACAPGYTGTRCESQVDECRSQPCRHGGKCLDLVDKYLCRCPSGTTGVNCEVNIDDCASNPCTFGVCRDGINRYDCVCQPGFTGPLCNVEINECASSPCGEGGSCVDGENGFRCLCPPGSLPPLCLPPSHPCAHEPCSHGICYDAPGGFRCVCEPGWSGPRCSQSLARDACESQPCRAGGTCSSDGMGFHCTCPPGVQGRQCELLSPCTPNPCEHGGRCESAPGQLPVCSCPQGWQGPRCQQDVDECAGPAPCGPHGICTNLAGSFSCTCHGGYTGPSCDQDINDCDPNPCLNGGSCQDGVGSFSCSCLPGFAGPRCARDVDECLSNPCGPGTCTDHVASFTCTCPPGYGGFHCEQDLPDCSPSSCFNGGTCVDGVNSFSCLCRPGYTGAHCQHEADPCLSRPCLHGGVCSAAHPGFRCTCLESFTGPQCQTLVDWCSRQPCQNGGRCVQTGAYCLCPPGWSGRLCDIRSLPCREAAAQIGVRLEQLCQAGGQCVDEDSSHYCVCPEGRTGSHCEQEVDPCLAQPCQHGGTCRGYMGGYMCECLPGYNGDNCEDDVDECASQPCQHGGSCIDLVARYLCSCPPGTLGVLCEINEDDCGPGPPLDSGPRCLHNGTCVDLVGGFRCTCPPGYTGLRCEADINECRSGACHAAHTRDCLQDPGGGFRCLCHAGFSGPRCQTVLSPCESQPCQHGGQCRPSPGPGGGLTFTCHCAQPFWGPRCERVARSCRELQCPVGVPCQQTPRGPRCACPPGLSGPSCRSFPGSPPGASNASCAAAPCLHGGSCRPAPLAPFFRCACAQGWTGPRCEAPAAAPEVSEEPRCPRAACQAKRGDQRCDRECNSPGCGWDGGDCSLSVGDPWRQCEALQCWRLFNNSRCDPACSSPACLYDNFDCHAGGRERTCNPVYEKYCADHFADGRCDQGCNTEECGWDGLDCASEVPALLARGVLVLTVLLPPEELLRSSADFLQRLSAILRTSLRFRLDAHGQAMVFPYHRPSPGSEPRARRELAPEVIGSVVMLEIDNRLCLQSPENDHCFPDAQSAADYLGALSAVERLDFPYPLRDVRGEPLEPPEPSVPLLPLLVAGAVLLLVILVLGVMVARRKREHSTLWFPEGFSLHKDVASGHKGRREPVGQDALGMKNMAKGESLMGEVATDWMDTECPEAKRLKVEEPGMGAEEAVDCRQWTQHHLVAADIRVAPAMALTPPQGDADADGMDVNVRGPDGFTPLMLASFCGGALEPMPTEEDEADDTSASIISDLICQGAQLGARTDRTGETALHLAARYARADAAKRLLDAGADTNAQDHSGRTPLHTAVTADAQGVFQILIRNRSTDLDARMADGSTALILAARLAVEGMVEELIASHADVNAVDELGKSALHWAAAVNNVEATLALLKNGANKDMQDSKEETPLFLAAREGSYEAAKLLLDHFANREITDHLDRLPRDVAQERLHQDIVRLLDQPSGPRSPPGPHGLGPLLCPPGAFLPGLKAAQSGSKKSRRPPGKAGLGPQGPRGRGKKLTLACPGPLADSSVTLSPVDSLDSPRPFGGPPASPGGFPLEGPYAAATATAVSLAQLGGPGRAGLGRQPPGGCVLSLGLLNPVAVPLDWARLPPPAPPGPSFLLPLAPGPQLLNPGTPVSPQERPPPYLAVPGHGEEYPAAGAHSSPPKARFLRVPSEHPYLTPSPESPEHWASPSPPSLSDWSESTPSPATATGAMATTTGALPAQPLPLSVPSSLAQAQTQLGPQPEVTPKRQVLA
Epidermal growth factor receptor (Homo sapiens), sequence (P00533 whole entry, looked up): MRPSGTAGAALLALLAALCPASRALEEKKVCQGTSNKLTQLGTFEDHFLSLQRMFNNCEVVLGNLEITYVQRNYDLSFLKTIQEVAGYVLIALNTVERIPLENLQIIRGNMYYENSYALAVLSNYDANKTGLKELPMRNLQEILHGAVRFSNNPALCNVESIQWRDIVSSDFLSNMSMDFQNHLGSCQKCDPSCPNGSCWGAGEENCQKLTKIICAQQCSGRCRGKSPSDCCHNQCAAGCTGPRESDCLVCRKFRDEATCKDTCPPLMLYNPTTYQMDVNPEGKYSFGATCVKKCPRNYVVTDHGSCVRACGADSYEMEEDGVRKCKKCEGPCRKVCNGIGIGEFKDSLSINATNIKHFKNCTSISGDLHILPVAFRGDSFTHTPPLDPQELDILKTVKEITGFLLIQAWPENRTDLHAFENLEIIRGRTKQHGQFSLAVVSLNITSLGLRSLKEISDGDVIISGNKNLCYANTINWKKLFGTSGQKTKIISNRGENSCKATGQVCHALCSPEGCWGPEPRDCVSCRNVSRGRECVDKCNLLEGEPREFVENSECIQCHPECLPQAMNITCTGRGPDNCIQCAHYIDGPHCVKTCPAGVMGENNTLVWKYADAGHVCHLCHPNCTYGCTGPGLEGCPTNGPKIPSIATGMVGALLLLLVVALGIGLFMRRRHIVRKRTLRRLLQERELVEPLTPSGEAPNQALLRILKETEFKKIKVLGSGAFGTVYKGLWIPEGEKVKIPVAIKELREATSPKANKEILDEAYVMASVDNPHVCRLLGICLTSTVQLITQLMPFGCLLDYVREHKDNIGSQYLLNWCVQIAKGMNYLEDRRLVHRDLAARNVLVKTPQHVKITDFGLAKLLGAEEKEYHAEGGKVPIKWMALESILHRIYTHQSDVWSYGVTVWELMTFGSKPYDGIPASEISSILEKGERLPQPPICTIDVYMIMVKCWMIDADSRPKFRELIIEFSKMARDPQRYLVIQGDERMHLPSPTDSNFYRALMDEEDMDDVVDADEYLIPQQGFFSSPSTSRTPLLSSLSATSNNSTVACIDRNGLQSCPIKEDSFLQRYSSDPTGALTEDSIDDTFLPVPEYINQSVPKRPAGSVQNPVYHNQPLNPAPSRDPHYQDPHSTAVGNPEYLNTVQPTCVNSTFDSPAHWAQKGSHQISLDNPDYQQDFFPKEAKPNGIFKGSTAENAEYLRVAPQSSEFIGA

| Compound | composite z-score [1] | z-score [2] | z-score [3] | z-score [4] | composite z-score [5] | z-score [6] | composite z-score [7] | composite z-score [8] | composite z-score [9] | composite z-score [10] | composite z-score [11] | composite z-score [12] | composite z-score [13] | z-score [14] | composite z-score [15] | composite z-score [16] | composite z-score [17] | composite z-score [18] | composite z-score [19] | composite z-score [20] |
| --- | --- | --- | --- | --- | --- | --- | --- | --- | --- | --- | --- | --- | --- | --- | --- | --- | --- | --- | --- | --- |
| Cc1ccccc1C(O)C1C=CC2C(=O)NC(=O)C2N1Nc1ccccn1 (stereo not given) | 0.049 | 0.833 (inactive) | 0.459 (inactive) | 0.0715 (inactive) | 1.6 | -0.957 (inactive) | 0.0361 | 0.232 | -0.308 | 0.092 | 0.105 | 0.145 | 0.397 | 1.55 (inactive) | -0.209 | 0.0301 | 0.262 | 0.056 | 0.144 | 0.605 |
| COc1cc(C(O)C2C=CC3C(=O)N(C)C(=O)C3N2Nc2ccccc2)cc(OC)c1OC (stereo not given) | 1.33 | 0.0446 (inactive) | -0.549 (inactive) | -0.299 (inactive) | 3.62 | 0.238 (inactive) | 0.581 | -0.339 | 1.11 | 0.197 | 1.66 | 1.22 | 0.655 | -0.0318 (inactive) | 0.581 | 1.25 | -0.206 | 0.595 | -0.543 | 0.916 |
| COC(=O)C1=CC(CCCO)=CC(c2cccs2)N(C)C=C1C(=O)OC (stereo not given) | 0.0782 | 0.112 (inactive) | 0.009 (inactive) | 0.241 (inactive) | 1.6 | 0.39 (inactive) | 0.0099 | -0.561 | 0.275 | -0.0034 | 1.52 | 0.122 | 0.187 | 0.844 (inactive) | -0.604 | -1.39 | -0.904 | 0.0507 | -0.442 | 0.788 |
| C=C[C@H]1C(C(=O)OCC)=CC[C@@H](c2ccccc2)N1S(=O)(=O)c1ccc(C)cc1 | 0.895 | 0.293 (inactive) | 1.12 (inactive) | 1.86 (inactive) | 2.94 | -0.558 (inactive) | 0.174 | 0.705 | 1.13 | -0.0531 | 1.05 | 0.158 | 0.587 | -2.78 (inactive) | 0.922 | 1.3 | 0.224 | 1.11 | 0.0288 | 1.34 |
| CN1C(=O)C2C=CC(C(O)c3cccn3C)N(Nc3ccc([N+](=O)[O-])cc3[N+](=O)[O-])C2C1=O (stereo not given) | 0.0715 | 0.82 (inactive) | 1.33 (inactive) | 0.731 (inactive) | 0.711 | -0.345 (inactive) | 0.269 | 0.5 | -0.266 | 0.0365 | 0.0859 | 0.821 | 0.897 | 1.15 (inactive) | 0.219 | -0.269 | -0.157 | -0.0164 | -0.31 | 1.12 |
| COC(=O)[C@@]1(Cc2ccc(OC)cc2)[C@H]2c3cc(C(=O)N(C)C)n(Cc4ccc(C)o4)c3C[C@H]2CN1C(=O)c1ccccc1 | 0.549 | -0.529 (inactive) | 0.805 (inactive) | 0.0527 (inactive) | 3.6 | 0.527 (inactive) | 0.347 | -0.263 | 0.916 | 0.229 | 1.34 | 0.766 | 0.923 | 4.83 (inactive) | 0.251 | 1.18 | -0.102 | 0.514 | -0.716 | 0.861 |
| C=CC[C@@]1(C(=O)NCCCOC)N=C(c2ccc(OCCCO)cc2)O[C@@H]1c1ccccc1N=[N+]=[N-] | 1.14 | 0.339 (inactive) | 0.561 (inactive) | -0.441 (inactive) | 3.09 | 1.24 (inactive) | 0.085 | 0.794 | 0.681 | -0.019 | 0.826 | 0.648 | 0.999 | 0.0875 (inactive) | 0.919 | 0.595 | -0.276 | 0.45 | -0.178 | 0.961 |
| COCCOC(=O)N1C(=O)[C@@]2(c3ccccc31)[C@H](C(=O)NC[C@H](O)c1ccccc1)[C@H]1C(=O)O[C@H](c3ccccc3)[C@H](c3ccccc3)N1[C@@H]2c1ccc(O)cc1 | 1.53 | 0.787 (inactive) | 0.259 (inactive) | 2.83 (inactive) | 3.01 | 1.14 (inactive) | -0.109 | 0.915 | 1.05 | 0.569 | 1.54 | 0.804 | 0.24 | -0.118 (inactive) | 1.42 | 1.32 | 1.01 | 1.44 | 0.827 | -0.0795 |
| CCOC(=O)C[C@H]1[C@H](OC(=O)c2cc3ccccc3oc2=O)[C@@H](NC(=O)c2ccccc2)c2cc(OCCCO)ccc2N1C(=O)c1ccccc1 | 0.58 | 0.126 (inactive) | -1.64 (inactive) | -0.277 (inactive) | -0.098 | -0.12 (inactive) | -0.0422 | 0.992 | 0.819 | 0.223 | -0.06 | -0.198 | -0.432 | -0.644 (inactive) | 0.836 | 0.775 | 0.417 | 0.653 | 0.415 | 0.225 |
| CN(C)C(=O)[C@@]1(Cc2ccccc2)N=C(c2ccc(OCCCO)cc2)O[C@H]1c1ccccc1 | 0.584 | -0.826 (inactive) | -2.23 (inactive) | 0.221 (inactive) | 3.4 | 0.982 (inactive) | 0.344 | -0.642 | 0.229 | 0.642 | 1.46 | 1.26 | 1.24 | -0.24 (inactive) | 1.2 | 1.18 | -0.591 | 0.109 | -0.273 | 0.139 |
